Measured values taken from the supplement of paper PMC10037445.
“And” between values parts separate entries of the source, which are not always exact repeats. Identical values can stand only once. In all, about 2,900 compounds were measured (“NF-kB SEAP reporter activity, fold change vs agonist alone”: median about 0.99, highest 2% from about 2.6 on). The sample as a whole holds a higher share of the highest values than the screen did.

How the values were obtained:
[1] = tested on: RAW-Dual; test: NF-kB SEAP reporter activity, fold change vs agonist alone; higher = enhanced NF-kB activity; details: library stock concentration (final ~1000-fold dilution): 10 mM
Summary of the method: (§1)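 Reporter activity is given as fold change relative to agonist-alone wells. To measure it, 50 nL of library stock was pin-tooled onto RAW-Dual macrophages (50,000 cells/well, DMEM, 384-well plates), a PRR agonist followed 1 h later, and cells stayed at 37 °C, 5% CO2. Twenty hours on, supernatant was assayed for IRF (QuantiLuc luminescence) and NF-κB (QuantiBlue, 620 nm absorbance), and wells under 70% of agonist-control IncuCyte confluency in both mask sets were marked cytotoxic.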

[2] = tested on: RAW-Dual; test: NF-kB SEAP reporter activity, fold change vs agonist alone; cytotoxicity flag (confluency mask): not cytotoxic; library stock concentration (final ~1000-fold dilution): 10 mM; higher = enhanced NF-kB activity
Summary of the method: as §1

[3] = tested on: RAW-Dual; test: NF-kB SEAP reporter activity, fold change vs agonist alone; cytotoxicity flag (confluency mask): cytotoxic (confluency <70% of control); library stock concentration (final ~1000-fold dilution): 10 mM; higher = enhanced NF-kB activity
Summary of the method: as §1

[4] = cytotoxicity flag (confluency mask): not cytotoxic, agonist: Imiquimod (TLR7) […]
[5] = cytotoxicity flag (confluency mask): not cytotoxic, agonist: MPLA (TLR4) […]
[6] = agonist: ODN 1826 (TLR9) 0.5 ug/mL
[7] = agonist: Pam2CSK4 (TLR2/6) 0.1 ug/mL
[8] = agonist: Pam3CSK4 (TLR2/1) 0.1 ug/mL

`COc1cc(C)[nH]c(=O)c1CNC(=O)c1c(C)n(C(C)C2CCOCC2)c2ccccc12` (configuration not stated) was tested, and the “NF-kB SEAP reporter activity” value [1, 4] was 0.902, the “NF-kB SEAP reporter activity” value [1, 5] was 1.02 and the “NF-kB SEAP reporter activity” value ([2]; agonist: LPS (TLR4) 0.1 ug/mL) was 1.26. The “NF-kB SEAP reporter activity” value [2, 6] was 1.05, the “NF-kB SEAP reporter activity” value [2, 7] was 0.992 and the “NF-kB SEAP reporter activity” value [2, 8] was 0.786.

For `Cl[Te]1(Cl)(Cl)OCCO1.N`, the “NF-kB SEAP reporter activity” value [1, 4] was 0.792, the “NF-kB SEAP reporter activity” value [1, 5] was 0.899 and the “NF-kB SEAP reporter activity” value ([2]; agonist: LPS (TLR4) 0.1 ug/mL) was 1.39. For the same compound, the “NF-kB SEAP reporter activity” value [2, 6] was 0.846, the “NF-kB SEAP reporter activity” value [2, 7] was 0.912 and the “NF-kB SEAP reporter activity” value [2, 8] was 1.28.

With `CCCCCc1cc(O)cc(O)c1` the “NF-kB SEAP reporter activity” value [1, 5] was 0.946, the “NF-kB SEAP reporter activity” value ([2]; agonist: LPS (TLR4) 0.1 ug/mL) was 1.11 and the “NF-kB SEAP reporter activity” value [2, 6] was 0.427. For the same compound, the “NF-kB SEAP reporter activity” value [2, 7] was 0.966 and the “NF-kB SEAP reporter activity” value [2, 8] was 0.739.

In the case of `CCCCCCC[n+]1ccc(-c2cc[n+](CCCCCCC)cc2)cc1`, the “NF-kB SEAP reporter activity” value [1, 4] is reported as 1.32, the “NF-kB SEAP reporter activity” value [1, 5] is reported as 2.11 and the “NF-kB SEAP reporter activity” value ([2]; agonist: LPS (TLR4) 0.1 ug/mL) is reported as 3.95. For the same compound, the “NF-kB SEAP reporter activity” value [2, 6] was 1.17, the “NF-kB SEAP reporter activity” value [2, 7] was 1.02 and the “NF-kB SEAP reporter activity” value [2, 8] was 1.14.

For `O=C([O-])C(Cl)Cl.[Na+]`, the “NF-kB SEAP reporter activity” value ([2]; agonist: LPS (TLR4) 0.1 ug/mL) was 1.11 and 0.906, the “NF-kB SEAP reporter activity” value [2, 6] was 1.14 and 0.982 and the “NF-kB SEAP reporter activity” value [2, 7] was 1.11 and 0.989. For the same compound, the “NF-kB SEAP reporter activity” value [2, 8] was 1.19 and 1.32.

`CCNc1nc(Cl)nc(NC(C)C)n1` was tested, and the “NF-kB SEAP reporter activity” value [1, 5] was 1.29, the “NF-kB SEAP reporter activity” value ([2]; agonist: LPS (TLR4) 0.1 ug/mL) was 1.55 and the “NF-kB SEAP reporter activity” value [2, 6] was 1.4. For the same compound, the “NF-kB SEAP reporter activity” value [2, 7] was 1.5 and the “NF-kB SEAP reporter activity” value [2, 8] was 1.67.

In the case of `COc1cc(C2c3cc4c(cc3C(O)C3COC(=O)C23)OCO4)cc(OC)c1OC` (configuration not stated), the “NF-kB SEAP reporter activity” value ([1]; cytotoxicity flag (confluency mask): cytotoxic (confluency <70% of control), agonist: Imiquimod (TLR7) […]) is reported as 1.61, the “NF-kB SEAP reporter activity” value ([1]; cytotoxicity flag (confluency mask): cytotoxic (confluency <70% of control), agonist: MPLA (TLR4) […]) is reported as 1.92 and the “NF-kB SEAP reporter activity” value ([3]; agonist: LPS (TLR4) 0.1 ug/mL) is reported as 5.49. The “NF-kB SEAP reporter activity” value [3, 6] was 2.81, the “NF-kB SEAP reporter activity” value [3, 7] was 1.6 and the “NF-kB SEAP reporter activity” value [3, 8] was 2.18.

In the case of `COc1cc(C2c3cc4c(cc3C(O)C3COC(=O)C23)OCO4)cc(OC)c1O` (configuration not stated), the “NF-kB SEAP reporter activity” value [1, 4] is reported as 2.53, the “NF-kB SEAP reporter activity” value [1, 5] is reported as 2.24 and the “NF-kB SEAP reporter activity” value ([2]; agonist: LPS (TLR4) 0.1 ug/mL) is reported as 3.91. The “NF-kB SEAP reporter activity” value [2, 6] was 3.47, the “NF-kB SEAP reporter activity” value [2, 7] was 2.24 and the “NF-kB SEAP reporter activity” value [2, 8] was 2.24.

With `COc1ccc2c(c1OC)CN1CCc3cc4c(cc3C1C2)OCO4` (configuration not stated) the “NF-kB SEAP reporter activity” value [1, 5] was 1, the “NF-kB SEAP reporter activity” value ([2]; agonist: LPS (TLR4) 0.1 ug/mL) was 1.21 and the “NF-kB SEAP reporter activity” value [2, 6] was 1.04. For the same compound, the “NF-kB SEAP reporter activity” value [2, 7] was 0.89 and the “NF-kB SEAP reporter activity” value [2, 8] was 1.26.

With `CC[N+](C)(CC)CCOC(=O)C(O)(c1ccccc1)c1ccccc1` the “NF-kB SEAP reporter activity” value [1, 5] was 1.01, the “NF-kB SEAP reporter activity” value ([2]; agonist: LPS (TLR4) 0.1 ug/mL) was 0.821 and the “NF-kB SEAP reporter activity” value [2, 6] was 0.989. For the same compound, the “NF-kB SEAP reporter activity” value [2, 7] was 0.934 and the “NF-kB SEAP reporter activity” value [2, 8] was 1.39.

In the case of `COc1cc(-n2c(S)nc3ccccc3c2=O)c(Cl)cc1Cl`, the “NF-kB SEAP reporter activity” value [1, 4] is reported as 0.851, the “NF-kB SEAP reporter activity” value [1, 5] is reported as 0.953 and the “NF-kB SEAP reporter activity” value ([2]; agonist: LPS (TLR4) 0.1 ug/mL) is reported as 1.4. For the same compound, the “NF-kB SEAP reporter activity” value [2, 6] was 0.842, the “NF-kB SEAP reporter activity” value [2, 7] was 0.849 and the “NF-kB SEAP reporter activity” value [2, 8] was 0.826.

With `CCC1(c2c[nH]cn2)Cc2ccccc2C1.Cl` the “NF-kB SEAP reporter activity” value [1, 5] was 0.931, the “NF-kB SEAP reporter activity” value ([2]; agonist: LPS (TLR4) 0.1 ug/mL) was 0.796 and the “NF-kB SEAP reporter activity” value [2, 6] was 0.745. For the same compound, the “NF-kB SEAP reporter activity” value [2, 7] was 0.9 and the “NF-kB SEAP reporter activity” value [2, 8] was 0.997.

For `CN1C2CCC1CC(=O)C2`, the “NF-kB SEAP reporter activity” value [1, 4] was 1.66, the “NF-kB SEAP reporter activity” value [1, 5] was 1.16 and the “NF-kB SEAP reporter activity” value ([2]; agonist: LPS (TLR4) 0.1 ug/mL) was 0.911. For the same compound, the “NF-kB SEAP reporter activity” value [2, 6] was 1.6, the “NF-kB SEAP reporter activity” value [2, 7] was 1 and the “NF-kB SEAP reporter activity” value [2, 8] was 1.54.

With `CCC1CN2CCC3(C(=O)Nc4ccccc43)C2CC1/C(=C\OC)C(=O)OC` (configuration not stated) the “NF-kB SEAP reporter activity” value [1, 4] was 0.907, the “NF-kB SEAP reporter activity” value [1, 5] was 1.25 and the “NF-kB SEAP reporter activity” value ([2]; agonist: LPS (TLR4) 0.1 ug/mL) was 1.1. For the same compound, the “NF-kB SEAP reporter activity” value [2, 6] was 0.873, the “NF-kB SEAP reporter activity” value [2, 7] was 0.87 and the “NF-kB SEAP reporter activity” value [2, 8] was 0.852.
